The text below walks through data of the supplement of paper PMC6555819.

The subject of the experiment is VDR:RXRa (NR concentration 270 nM, RXRa partner concentration 90 nM). As to the kind of experiment: PBM binding z-score (relative to random genomic background probes); higher = stronger binding; sequences stand for … in GC…GCGATTGACAGCGTAGAATGAAGG
The procedure: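 Protein-binding microarray (Agilent 4x180K custom design, double-stranded 60-nt probes: 5' GC cap, 34-nt variable region, 24-nt constant primer region; full probe sequence given). Purified or IVT nuclear receptor:RXRα heterodimers (3:1 NR:RXRα, mostly 270:90 nM) or homodimers were incubated for 1 h in PBS with 2% milk and no ligand, then detected with Alexa488 antibodies. Fluorescence from o1-orientation probes (~5 replicates averaged) was converted to z-scores against 500 random hg19 background probes. Variable regions are seed direct-repeat (DR0–DR5) sites, all their single-nucleotide variants and half-site ablations.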
Take TCTCGGAGGACACGAGAGGTCAGAGCTCGACATC: the PBM binding z-score stood at 3.41.

Consider AGAACGAGGGCAATGACTTGATAGCACGGGTGGC, for which the PBM binding z-score is 0.34.

As for CCACGGAGGACAACAGGAGGTCAGAGCTGCCAGA, the PBM binding z-score amounted to 2.13.

Turning to TAGCCAAGGTCATTGGGCCAGTATAGTACGCATC, the PBM binding z-score was determined as 4.87.

CCTTACGGGTCACGGACAGGTTATAGCATTTGGA showed a PBM binding z-score of 4.74.

In turn, ACTAGCAGGCCAAGTTGGGGTCACTCAAACAAAG had a PBM binding z-score of 4.77.

For ATCTAAAGGTCGACGAGGTGAGTATACACCGTTT, the PBM binding z-score amounted to 5.21.

CCTCTGAGGACAGAAGGTCAGAGCTGTCCGCTTT gave a PBM binding z-score of 1.2.

Take ACTTACGGGTCAACGAGGTTGTAGCACGCGTATA: the PBM binding z-score was found to be 7.54.

In turn, ATCTCTAGGTAAGACTCAGTTCAGCGAAGAACGC had a PBM binding z-score of 0.97.

As to TATCGGAGGACACGAAGGTCAGAGCTTTCCAGAG, the PBM binding z-score came to 2.32.

CATACAGGGTCAGCTAGGCCAGCGTAGGGACGGC had a PBM binding z-score of 3.62.

For GGAACGAGGGCAATGTTGATAGCATCTGTCGACG, the PBM binding z-score was determined as 0.402.

Consider ATCGAAAGGTCGAATGTGAGTATACCCACCCGAA, for which the PBM binding z-score was found to be 2.84.

ACTCGGAGGACCAAGGTCAGAGCTACGCCAGTGA had a PBM binding z-score of 1.34.

With CTACCAAGGTGAACAAGGCCGTTGATTACTATTC, the PBM binding z-score came out at 3.58.

In turn, GGAACGAGGGCATTCGACTTGATAGCATGGCGAT returned a PBM binding z-score of 1.35.

Sequence GGAAGGAGGGCAAGTTGATAGCAGAGTTTGATGG returned a PBM binding z-score of 0.934.

The sequence ATATGTAGGTTAGCTCGGGTCATTCAGACTAGGC had a PBM binding z-score of 3.96.

As for TCTTGTAGATCCGCAGGTTAAGAAAGCTGGCCAA, the PBM binding z-score worked out at 0.237.

Sequence AGAATGAGGTTATACGTAGATCAGCGAAGAAAGT had a PBM binding z-score of 0.978.

The sequence TCTAGTTGCTCAAAGGTCACACACTCGAAATGCG returned a PBM binding z-score of 4.77.

Sequence TCTTGTAGATCAGAGGTTAAGAAAGCCGAAGCCT showed a PBM binding z-score of 0.673.

In turn, CAAACTAGGTCACGAAAGGTCCAAGTCGAATGAC displayed a PBM binding z-score of 3.82.

In turn, GGAACGAGGGCAAAGTTGATAGGATCTGTCGACG registered a PBM binding z-score of 1.37.

In the case of CCTTACGGGTCACTTCAGGTTATAGCATCGGAGT, the PBM binding z-score was 4.22.

The sequence GTACCAAAGTGAATAGGTCGTTGATGAGTAGGCG had a PBM binding z-score of 0.0078.

The sequence ATCTATAGGTAAAGTTCAGTGAAAGATCGATAGA came in with a PBM binding z-score of 1.65.

Consider AGTCAAAGTTCAGAACGAGGTAACGTAAAGCACG, for which the PBM binding z-score was determined as 2.86.

As for TGTATTAGTTGAAGGGCAACCGACGAGTCCGTTT, the PBM binding z-score was determined as 0.926.

Consider TCTGGGAGGACACGAAGGTCAGAGCTTTCCAGAG, for which the PBM binding z-score came to 2.18.

TCTGCAAGGTCAGTTGGTCAGCTAACGAGCTGCC registered a PBM binding z-score of 2.19.

Take CGTCCAATGTCAGAGAGGTCAGTGAATGCCGAGT: the PBM binding z-score amounted to 5.22.

Sequence AGAAAGAGGTTAAGATCAGGGAAACAGAATACAT showed a PBM binding z-score of 1.25.

Turning to TGTTGTAGATCAACAGGAGGTTAAGAAAGATCGA, the PBM binding z-score came to 0.37.

The sequence ATCTCGAGGTAAAAGTTCAGTGAATCCCGAGGAT gave a PBM binding z-score of 1.7.

CCTATTAGTTGACCGTAAGGGCAACCGAAGCTCG had a PBM binding z-score of 0.821.

Regarding AACACAGGGTCACTAGGCCAGAGTAGGTACGAAT, the PBM binding z-score worked out at 3.96.

In the case of ATACCAAGGTGATCGTGAGGTCGTTGATACTAAC, the PBM binding z-score was determined as 3.23.

Take GCTAGTTGGTCACTAAAAGGTCACACACCGGTCG: the PBM binding z-score turned out to be 4.17.
